Hit rate of the full screen: of about 340,000 compounds, about 2,100 (0.62%) were called active.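 The calls were made as follows: active = first-screen hits whose inhibition reached a set limit at any dose in the follow-up dose series; inconclusive = inhibition above the set first-screen limit but never retested; inactive = the rest.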 Not all results are given here. Measured potencies and affinities stand elsewhere.

In the experiment the target is Rac GTPase-activating protein 1 (Homo sapiens) (UniProt Q9H0H5). The experiment is described as follows: MgcRacGAP GTPase-activating activity inhibitors, confirmation, biochemical, ADP Hunter fluorescence, primary and confirmatory (AID 624330).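 Also: fluorescence reports GDP produced by GAP-driven GTP hydrolysis.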 The note with it: MgcRacGAP-stimulated Rac1 GTP hydrolysis, at 30 µM, hits give high values, GST-tagged Rac1 F28L mutant substrate.
Rac GTPase-activating protein 1 (Homo sapiens), sequence (Q9H0H5 whole entry, looked up): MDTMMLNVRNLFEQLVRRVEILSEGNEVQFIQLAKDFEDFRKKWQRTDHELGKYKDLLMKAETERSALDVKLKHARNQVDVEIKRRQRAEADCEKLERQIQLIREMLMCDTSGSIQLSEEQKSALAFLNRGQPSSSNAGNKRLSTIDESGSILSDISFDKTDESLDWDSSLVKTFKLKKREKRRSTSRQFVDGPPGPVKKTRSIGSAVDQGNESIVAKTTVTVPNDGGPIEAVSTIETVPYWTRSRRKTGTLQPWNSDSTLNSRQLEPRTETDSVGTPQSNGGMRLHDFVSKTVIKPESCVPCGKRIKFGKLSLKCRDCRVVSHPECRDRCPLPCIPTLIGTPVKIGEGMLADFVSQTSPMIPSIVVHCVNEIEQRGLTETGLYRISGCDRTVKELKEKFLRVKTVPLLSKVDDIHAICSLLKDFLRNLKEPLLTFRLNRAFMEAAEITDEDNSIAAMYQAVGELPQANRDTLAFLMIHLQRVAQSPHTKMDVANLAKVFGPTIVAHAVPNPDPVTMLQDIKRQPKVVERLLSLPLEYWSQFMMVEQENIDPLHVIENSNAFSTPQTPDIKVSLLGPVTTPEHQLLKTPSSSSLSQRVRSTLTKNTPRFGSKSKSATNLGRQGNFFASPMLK
A word on the inhibition: it is the drop in the measured response relative to a control, in per cent. For `CC(C)C(O)(C#CCN1CCCCC1)c1ccccc1` (stereo unspecified), the inhibition is -1.57% (inactive).
As for `Cc1ccc(NC(=O)CSCC(=O)Nc2nnc(C3CC3)s2)cc1`, the figure is 7.27% (inactive); as for `CCOC(=O)c1c(C)n(-c2ccc(C)cc2)c2ccc(OCC(O)CNCCCO)cc12` (stereo unspecified), 14.9% (inactive); as for `CCOC(=O)c1c(C)n(-c2ccc(C)cc2)c2ccc(OCC(O)CN3CCN(C)CC3)cc12` (stereo unspecified), 5.99% (inactive).
For the compound `O=C(COC(=O)c1cc(=O)[nH]c(=O)[nH]1)NCc1ccccc1`, the inhibition was 3.71% (inactive).
As for `O=C(Nc1nnc(-c2ccncc2)s1)C1CCCO1` (stereo unspecified), the figure is 2.37% (inactive); as for `CC(C)CN(C(=O)COC(=O)c1cc(=O)[nH]c2ccccc12)c1c(N)n(Cc2ccccc2)c(=O)[nH]c1=O`, 4.11% (inactive).
Next, `CCOc1ccc(OCC(O)CNC2CCN(Cc3ccccc3)CC2)cc1` (stereo unspecified): 7.46% (inactive); `COc1ccc(CNCC(O)COc2ccc(C(C)(C)c3ccccc3)cc2)cc1` (stereo unspecified): 26.6% (inactive); `OC(CNCCc1ccccc1)COc1ccc(OCC(O)CNCCc2ccccc2)cc1` (stereo unspecified): 8.04% (inactive).
As for `CC(C)(c1ccccc1)c1ccc(OCC(O)CN2CCCC2)cc1` (stereo unspecified), the figure is 9.77% (inactive); as for `CCCCCC(=O)C(=O)c1ccc(O)cc1O`, -2.38% (inactive).
In the case of `O=C(NNC(=O)c1cccnc1)NC1CCCCC1`, the inhibition was 7.92% (inactive).
Turning to `CSc1cccc(NS(=O)(=O)c2cc(Br)cnc2N)c1`, the inhibition was -1.74% (inactive).
As for `O=C(Nc1ccc(N2CCCCCC2)cc1)c1ccccc1Cl`, the figure is 20.3% (inactive).
With `O=C(Nc1ccc(N2CCCCC2)cc1)c1ccc(F)cc1`, the inhibition is 4.29% (inactive).
Next, `O=C(Nc1ccc(N2CCCCC2)cc1)c1ccccc1`: 36.6% (inactive); `CC(=O)N1CCN(c2ccc(NC(=O)c3ccccc3C)cc2)CC1`: 9.24% (inactive).
In the case of `CC(c1ccncn1)N(C)C(=O)c1ccc2oc(Cc3ccccc3)nc2c1` (stereo unspecified), the inhibition is 6.98% (inactive).
As for `CC1CCCCC1NC(=O)CN(C)S(=O)(=O)c1cccc2nsnc12` (stereo unspecified), the figure is 9.08% (inactive); as for `S=C(NCc1ccco1)N/N=C/c1ccc(Cl)cc1`, 17.1% (inactive); as for `COc1ccc(/C=N/NC(=O)C(=O)N2CCCC2)cc1OC`, 7.5% (inactive).
Next, `S=C(NCc1ccco1)N/N=C/c1ccncc1`: 2.98% (inactive).
As for `COc1ccc(/C=N/NC(=S)NCC2CCCO2)cc1` (stereo unspecified), the figure is 5.53% (inactive); as for `CCOc1ccc(/C=N/NC(=O)CN2CCCCC2)cc1OCC`, 10.1% (inactive).
With `CCCOc1ccc(/C=N/NC(=O)CN2CCCCC2)cc1OCC`, the inhibition was 0.56% (inactive).
Take `COc1cc(/C=N/NC(=S)NCC2CCCO2)cc(OC)c1OC` (stereo unspecified): the inhibition is 7.93% (inactive).
Next, `COc1ccc(/C=N/NC(=O)C(=O)N2CCCCCC2)cc1O`: 11.9% (inactive); `Cc1ccc(C2CN(CCC(N)=O)C(=O)CO2)cc1` (stereo unspecified): 3.49% (inactive).
As for `CC1CCCCC1NC(=O)CCCCCn1c(=S)[nH]c2ccsc2c1=O` (stereo unspecified), the figure is 6.67% (inactive); as for `CC1=C([N+](=O)[O-])C(c2ccccc2C(F)(F)F)NC(=O)N1C` (stereo unspecified), 2.05% (inactive); as for `COc1ccc2c(C)cc(SCC(=O)NC3CCCCC3)nc2c1`, 3.25% (inactive).
As for `O=C(CN1C(=O)COc2ccccc21)N1CCc2ccccc2C1`, the figure is 2.34% (inactive).
For `O=C(NCCc1csc(-c2ccccc2)n1)c1ccc(Br)o1`, the inhibition is 9.81% (inactive).
Next, `O=C(COC(=O)c1ccc(F)c(S(=O)(=O)N2CCOCC2)c1)NCc1ccc(Cl)cc1`: -1.94% (inactive); `N#CCCn1cc(C(=O)Nc2ccc([N+](=O)[O-])cc2)c(-c2cccs2)n1`: 4.36% (inactive); `C[C@@H]1CN([C@H](C)CO)C(=O)c2cc(Br)cnc2O[C@@H]1CN(C)C(=O)c1ccccc1`: 14.7% (inactive).
Next, `Cn1c(=O)cc(OCCCC(=O)NCCCN2CCN(Cc3ccccc3)CC2)c2ccccc21`: 2.96% (inactive); `O=C(NCC1CCCO1)C(=O)N/N=C/c1ccc(O)c(Cl)c1` (stereo unspecified): 26.7% (inactive); `C=CCOc1ccc(/C=N/NC(=O)C(=O)N2CCCCCC2)cc1OC`: 2.52% (inactive).
Next, `COc1cc(/C=N/NC(=O)C(=O)NCC2CCCO2)cc(Cl)c1O` (stereo unspecified): 21.6% (inactive); `O=C(N/N=C/c1cccc(O)c1)C(=O)N1CCCCCC1`: 0.3% (inactive).
Consider `CCN(Cc1nc(-c2ccc(C)cc2)no1)C(=O)c1ccco1`, for which the inhibition is 2.23% (inactive).
Next, `Cc1nnc(NC(=O)CSc2ccccc2N)s1`: 6.42% (inactive).
As for `CCOc1cccc2cc(C(=O)N3CCOCC3)c(=O)oc12`, the figure is 5.1% (inactive); as for `O=C(Cn1cccc1C(=O)c1ccccc1)NCc1cccnc1`, 14.8% (inactive); as for `O=C(CSc1nc2ccccc2[nH]1)Nc1c(F)c(F)c(F)c(F)c1F`, 1.98% (inactive).
As for `COc1ccccc1S(=O)(=O)Cc1ccc(C(=O)NC2CCCCC2)o1`, the figure is 5.84% (inactive); as for `CCOc1cc(CN2CCC(N3CCC(C(=O)NC4CC4)CC3)CC2)ccc1O`, 17.9% (inactive); as for `COc1cc(CN2CCC(C(=O)NC3CCCC3)CC2)cc(OC)c1O`, 23.1% (inactive).
For `COc1ccc(CN2CCC(C(=O)N3CCCC(C)C3)CC2)cc1OC` (stereo unspecified), the inhibition is 12.3% (inactive).
As for `CCOC(=O)C1CCN(Cc2ccc(O)c(OC)c2)CC1`, the figure is 27.4% (inactive).
As for `COc1cc(CN2CCCCCC2)cc(Br)c1O`, the figure is 15.4% (inactive); as for `COc1cc(CN2CCC(C(=O)N3CCCC(C)C3)CC2)cc(OC)c1O` (stereo unspecified), 26.8% (inactive).
Next, `COCc1cc(C(C)=O)ccc1OCC(=O)Nc1ccc(NC(C)=O)cc1`: 1.37% (inactive).
With `CC(NC(=O)c1ccc(Br)o1)c1ccccc1` (stereo unspecified), the inhibition was 7.96% (inactive).
Regarding `CCC(=O)N(CCc1ccccc1)Cc1cc2cc3c(cc2[nH]c1=O)OCO3`, the inhibition is 8.92% (inactive).
As for `N#CC(=Cc1ccccn1)c1nc(-c2ccc(Cl)cc2)cs1`, the figure is 6.28% (inactive); as for `Cc1ccc(C(=O)NCC(=O)NCC(=O)OCc2ccc(Cl)cc2)cc1`, 8.02% (inactive).
With `O=C(CCCn1c(=O)[nH]c2ccccc2c1=O)NCCSCc1ccccc1`, the inhibition is -5.64% (inactive).
As for `Cn1c(=O)[nH]c2c(cnn2C)c1=O`, the figure is -2.19% (inactive); as for `CCCn1c(N)c(Br)c(=O)[nH]c1=O`, 12.3% (inactive).
Next, `Cn1nnnc1SCCNC(=O)C1CCC(=O)N(Cc2ccccc2F)C1` (stereo unspecified): 11% (inactive); `Cc1cc(Nc2ccc([N+](=O)[O-])cc2)c2ccccc2n1`: 4.06% (inactive); `Cc1cc(Nc2cccc([N+](=O)[O-])c2)c2ccccc2n1`: 13.8% (inactive).
As for `O=C(c1cccc(S(=O)(=O)N2CCc3ccccc32)c1)N1CCN(CCO)CC1`, the figure is 1.12% (inactive); as for `O=C(NNc1c2ccccc2nc2ccccc12)c1ccccc1Cl`, 8.54% (inactive); as for `O=C(NNc1c2ccccc2nc2ccccc12)c1ccccc1O`, 9.79% (inactive).
Consider `Cc1ccc(S(=O)(=O)NCC(=O)N(CC2CCCO2)C(C(=O)NC2CCCC2)C(C)C)cc1` (stereo unspecified), for which the inhibition is -2.26% (inactive).
As for `N#CCCN1CCn2c1nc1ccccc12`, the figure is 7.51% (inactive); as for `N#CCCN1CCN(CCC#N)C1=S`, -2.38% (inactive); as for `COc1ccc(Cc2nc3c4c(ncn3n2)Oc2c(ccc3ccccc23)C4c2ccc(OC)c(OC)c2)cc1` (stereo unspecified), 0.4% (inactive).
Next, `COc1cccc(-c2nnc(NC(=O)CCS(=O)(=O)c3ccc(F)cc3)o2)c1`: 9.6% (inactive).
As for `OCC[C@H]1C[C@H](O)[C@@H](O)[C@]2(CCCc3ccccc3O2)O1`, the figure is 6.49% (inactive).
Regarding `CC(C)(C)N(Cc1ccccc1)C(=O)COC(=O)/C=C/c1ccc2c(c1)OCO2`, the inhibition is 7.28% (inactive).
Next, `CC(NC(=O)N(Cc1ccccc1)Cc1ccc2c(c1)OCO2)(C(F)(F)F)C(F)(F)F`: -1.55% (inactive); `CSc1cccc(NC(=O)COC(=O)C2CCN(S(=O)(=O)c3ccccc3)CC2)c1`: 3.95% (inactive).
Consider `CC[C@H]1CN2CCc3cc(OC)c(OC)cc3[C@@H]2C[C@@H]1C[C@H]1NCCc2cc(OC)c(OC)cc21`, for which the inhibition is -1.46% (inactive).
On to `CC[C@H]1CN2CCc3cc(OC)c(OC)cc3C2C[C@@H]1C[C@H]1NCCc2cc(OC)c(OC)cc21` (stereo partly specified), for which the inhibition was 5.06% (inactive).
As for `Oc1[nH]c2ccc(Br)cc2c1N=NC(=S)Nc1ccc(F)cc1`, the figure is 2.02% (inactive).
As for `COc1ccc(NC(=S)N=Nc2c(O)[nH]c3ccccc23)cc1`, the figure is 19.4% (inactive).
For `Oc1cccc(NC(=S)N=Nc2c(O)[nH]c3ccc(Br)cc23)c1`, the inhibition is 21.1% (inactive).
Next, `Cc1ccc(NC(=S)N=Nc2c(O)[nH]c3ccccc23)cc1`: 9.95% (inactive).
Next, `CC(=O)n1cc(/C=N/NC(=O)c2ccc([N+](=O)[O-])cc2)c2ccccc21`: 7.25% (inactive).
Next, `CCOC(=O)c1ccc(NC(=S)N(CCCN2CCCC(C)C2)Cc2ccco2)cc1` (stereo unspecified): 3.37% (inactive).
Consider `Cc1ccc(-c2cc3c(nn2)-c2ccccc2C3=O)cc1`, for which the inhibition is 11.8% (inactive).
With `CC1CCC2(CC1)NC(=O)N(CC(=O)Nc1cccc(S(=O)(=O)N3CCCC3)c1)C2=O` (stereo unspecified), the inhibition is 4.59% (inactive).
Regarding `CCOc1ccc(-n2nc(C(=O)NC3CCCCC3)c3ccccc3c2=O)cc1`, the inhibition is -4.66% (inactive).
Next, `Nc1[nH]c(=S)nc2nc(-c3ccccc3)c(-c3ccccc3)nc12`: 9.86% (inactive); `Nc1nc(N)c2nc(-c3ccccc3)c(N)nc2n1`: 4.54% (inactive); `COCC1CCCCC1OS(N)(=O)=O` (stereo unspecified): 10.2% (inactive).
For the compound `Nc1ccc(Cc2ccc(N)c(C(=O)O)c2)cc1C(=O)O`, the inhibition is 7.39% (inactive).
Next, `Nc1ccc(Cc2ccc(N)c(O)c2)cc1O`: -7.75% (inactive); `N#Cc1cc(C(=O)Cc2ccccc2)c[nH]1`: -3.54% (inactive); `COc1cccc(C(=O)C2CCCN(C(=O)c3ccc(C#CC(C)(C)O)cc3)C2)c1` (stereo unspecified): 1.51% (inactive).
Take `COc1ccc(C(=O)N2c3ccccc3CC2C)cc1OC` (stereo unspecified): the inhibition is 3.63% (inactive).

Source of the values: PubChem BioAssay AID624330 (Southern Research Specialized Biocontainment Screening …, 2012).
